Rows were chosen to be rich in hits. Some 5.2% of all compounds tested hit in one or more screens of this group.
Tau ThT inhib: qHTS for Inhibitors of Tau Fibril Formation, Thioflavin T Binding | recombinant tau K18 P301L, heparin-induced fibrillization, ThT fluorescence | Potency, µM (series often up to 57.4 µM), inactives show at the highest dose activity, negative = inhibition, actives largely listed as inhibitors | 2.1% of 270,000 active | AID 1460, 2008; further: potency means the concentration at half of the fitted maximal effect; nearly all actives have a fitted effect of over 55% in size
Target sequence (P10636 561-689 P618L limits assumed): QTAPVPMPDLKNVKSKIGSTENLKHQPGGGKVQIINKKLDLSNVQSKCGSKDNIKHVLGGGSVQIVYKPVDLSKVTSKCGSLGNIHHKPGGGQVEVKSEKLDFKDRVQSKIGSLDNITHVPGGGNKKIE
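In this qHTS, human K18 P301L tau is incubated with compound and heparin for 6 hr at 37 C, and Thioflavin T fluorescence then reports fibril load.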
Sfp inh: qHTS Assay for Inhibitors of Bacillus subtilis Sfp phosphopantetheinyl transferase (PPTase). Potency, µM, without a hit: largest response in the series, negative = inhibition, actives largely listed as inhibitors. Biochemical Sfp PPTase activity, qHTS. 3.5% of 310,000 active. 4'-phosphopantetheinyl transferase ffp (Bacillus subtilis), Q9F4F7;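 further: the enzyme is Sfp with the accession as filed and its product quenches rhodamine fluorescence; potency means the concentration at half of the fitted maximal effect; 0% = enzyme reaction without inhibitor and -100% = no enzyme wells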
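Buffer: 50 mM Hepes-Na pH 7.6, 10 mM MgCl2, 0.01% Nonidet P-40, 0.01% BSA. Enzyme 15 nM, pre-exposed to compound 15 min; substrates then added and fluorescence change tracked over 30 min.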
FBPA coupling cs: qHTS Assay for Inhibitors of Fructose-1,6-bisphosphate Aldolase from Giardia Lamblia: Coupling assay counterscreen | 0.67% of 290,000 active | activity change, negative = inhibition, % at 58.2 µM, hits read low | coupling enzyme system counterscreen, AmpLite Red fluorescence; in the data active means activity change below about -30%
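Fluorescence at 525 nm excitation and 598 nm emission measured inhibition of the coupled detection system without aldolase. Compounds (at 57.5 uM final) were preincubated 10 min at room temperature with coupling enzyme reagent before a 20 min substrate/AmpLite Red step.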
Tau fluor cs: Counterscreen qHTS for Inhibitors of Tau Fibril Formation, Fluorescence Polarization; tau K18 P301L Alexa594 fluorescence, heparin fibrillization; 0.93% of 280,000 active; Potency, µM (series often up to 57.7 µM), for inactives: at the top dose activity change, negative = decrease; further: potency means the concentration at half of the fitted maximal effect; nearly all actives have a fitted effect of over 55% in size
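Human tau K18 P301L (15 uM unlabeled, 0.24 uM Alexa 594-labeled) in 100 mM sodium acetate pH 7 with 20 uM heparin, 6 hr at 37 C. ThT 30 uM added, 1 hr ambient; Alexa 594 FP and total fluorescence read at 555/632 nm.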
Tau fibril FP: qHTS for Inhibitors of Tau Fibril Formation, Fluorescence Polarization. Microtubule-associated protein tau (Homo sapiens), P10636. K18 P301L tau heparin fibrillization, Alexa594 FP, 6 h. Potency, µM (series often up to 57.7 µM), for the others: top-dose activity, negative = inhibition, hits mostly inhibitors. 0.39% of 280,000 active. AID 1468, 2008; further: potency means the concentration at half of the fitted maximal effect; nearly all actives have a fitted effect of over 55% in size
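Quantitative HTS format: compounds meet 15 uM recombinant K18 P301L tau and Alexa 594-tau tracer in 100 mM sodium acetate pH 7; 20 uM heparin triggers fibrillization at 37 C over 6 hr; FP gives the signal.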
Numbers without * were called inactive; ? = inconclusive; . = not tested or not shown; ! = a repeat was not active; [ ] = another dose, or the depositor's remark. Unless noted, the call rests on the fitted dose curve; in most records, active means well fitted curve in the direction sought with a large enough effect; inconclusive means small, poorly fitted or top-dose-only effect, or another doubt; inactive means no such curve, though single readings can be large; an effect the other way counts as inactive or inconclusive. Unless noted, on the % scale 0 is the no-effect control and ±100 the full control effect.

SMILES	Tau ThT inhib	Sfp inh	FBPA coupling cs	Tau fluor cs	Tau fibril FP
CCN(CC)c1cc(Cl)c2nonc2c1N	-5%	-4%	-25	-1%	-2%
COCCNC(=S)c1ccc(Br)cc1	?	45µM*	0	-9%	-5%
CC(C)C(=O)NC(c1ccc([N+](=O)[O-])cc1)c1c(O)ccc2ccccc12 (centres undefined)	20µM*	5%	-2	?	?
CCOc1ccc(-n2c(N)c(C(=O)N3CCN(C)CC3)sc2=S)cc1	-1%	14%	-1	5%	-1%
CCC(C)NC(=O)c1c(N)n(/N=C/c2ccccn2)c2nc3ccccc3nc12 (centres undefined)	?	10µM*	1	-30%	8%
Cc1ccc2nc(N/N=C/c3ccco3)cc(C)c2c1	18µM*	-1%	-8	?	8%
CN1CCc2nc(SCC(=O)Nc3ccc(F)cc3)c(C#N)cc2C1	14µM*	-20%	-8	?	-2%
CC(=O)c1ccc(N2CCN(Cc3nc4ccccc4[nH]3)CC2)cc1	.	10%	-1	.	.
CC(=O)NCc1ccc(S(=O)(=O)NC(C(=O)O)C(C)C)cc1 (centres undefined)	25µM*	5%	1	-10%	?
Cc1ccc(N=C2NC(=O)/C(=C/c3cccn3C)S2)cc1C	?	14%	-2	-21%	-4%
COc1ccc(OC)c(C2=Nn3c(nnc3-c3cc(OC)ccc3OC)SC2)c1	.	3%	1	.	.
CC(=O)N1CCN(c2ccc(NCc3ccccc3)cc2)CC1	?	45µM*	-3	-20%	-4%
N#CC1=C(N)C(C#N)(C#N)C(c2cccnc2)C2CCCC=C12 (centres undefined)	?	18µM*	-36*	-7%	?
Cc1cccnc1Nc1nc(-c2ccccc2)cs1	.	50µM*	-3	.	.
CC1(C)Cc2ccccc2C2=C(C(=O)N3CCCCCC3)C(=O)C(=O)N21	-1%	12%	-42*	3%	1%
COc1cc(/C=C2\SC(=S)N(C(C(=O)O)c3ccccc3)C2=O)ccc1O (centres undefined)	7.1µM*	?	12	-10%	-7%
COc1ccc(CCN(C)CC(=O)Nc2cc(C)nc3ccccc23)cc1OC	-17%	79µM*	-2	-17%	-5%
CC(=Nc1ccccc1N)c1c(C)cc(=O)n(O)c1O	.	?	-30*!	.	.
COc1ccc(C(=O)N2CCC[C@@]3(CCN(c4ncccn4)C3)C2)cc1	.	20%	1	.	.
Cc1oc(-c2cccc(Cl)c2)nc1Cn1c(SCc2ccccc2F)nc2ccncc21	-16%	.	.	-22%	-7%
Cc1ncc(C[n+]2csc(CCOP(=O)(O)OP(=O)(O)O)c2C)c(N)n1	.	23%	-2	.	.
CCOc1ccc(C(=O)Nc2ccc(C(=O)OCc3cc(=O)n4c(C)csc4n3)cc2)cc1	18%	.	.	-16%	-11%
COc1ccc(/C=N/Nc2ccc(C(=O)O)cc2)cc1Br	7.1µM*	-1%	6	?	7%
COc1cc(C(=S)N2CCOCC2)ccc1OS(=O)(=O)c1ccc(Cl)cc1	.	-5%	0	.	.
CCn1ccc2cc(OC)ccc2c1=S	?	-107%	-83*	2%	-5%
SMILES	Tau ThT inhib	Sfp inh	FBPA coupling cs	Tau fluor cs	Tau fibril FP
CC(=O)Nc1ccc(N2C(C(C)=O)=NN(c3ccc(Cl)cc3)C2c2sccc2C)cc1 (centres undefined)	?	20%	0	28µM*[quencher]	-15%
COc1ccc(N2CCC(CNC(=O)Nc3ccc(OC)cc3OC)C2)cc1 (centres undefined)	14µM*	-21%	-31*	?	-6%
CC(C(=O)NC1C(=O)N2C(C(=O)O)=C(CSc3nnnn3C)CSC12)n1cc(Cl)cn1 (centres undefined)	?	40µM*	-9	-10%	-15%
CC(=O)NNc1ncnc2ccccc12	-4%	-13%	4	1%	10%
CCn1c(C)cc(/C=C2/SC(=S)NC2=O)c1C	13µM*	10%	3	-27%	0%
Cc1nc2ccccn2c1-c1csc(NCc2ccco2)n1	?	?	-1	-17%	-11%
CCOc1ccc(C(=O)C2CCN(C(=O)c3ccccc3C(=O)O)CC2)cc1	-9%	10%	4	-5%	0%
NS(=O)(=O)c1ccc(NC(=S)N2CCN(S(=O)(=O)c3ccc(F)cc3)CC2)cc1	9%	-20%	0	4%	-1%
CCC1CC=CC2C1C(=O)N(Cc1ccccc1)C2c1cc(C)ccc1F (centres undefined)	.	-9%	-2	.	.
COCCNCCOc1ccccc1-c1ccccc1	-2%	50µM*	-5	-3%	-4%
COc1ccc(O)c(/C=N/Nc2nc3ccccc3[nH]2)c1	14µM*	?	-2	?	7%
COc1ccc(C2=Nn3c(nnc3-c3cc(OC)ccc3OC)SC2)c(OC)c1	.	-21%	1	.	.
COC(=O)c1ccc(NC2CC(=O)N(c3ccccc3C)C2=O)cc1 (centres undefined)	-15%	-17%	-1	-6%	-1%
Cc1[nH]c2ccccc2c1C(c1ccccn1)c1c(C)[nH]c2ccccc12	?	40µM*	-71*	?	17%
CCCCNC(=O)c1ccc2nc(-c3ccco3)c(-c3ccco3)nc2c1	16µM*	32µM*	-39*	?	?
Cc1cc(OC(C)C(=O)N(Cc2ccco2)Cc2ccco2)cc(C)c1Cl (centres undefined)	?	.	.	-24%	5%
CCOC(=O)c1c(-c2ccc(-c3ccccc3)cc2)csc1NC(=O)CNCCN(C)C	.	40µM*	0	.	.
O=C(Nc1cc(S(=O)(=O)N2CCOCC2)ccc1N1CCCC1)c1ccc2c(c1)S(=O)(=O)c1ccccc1C2=O	25µM*	10µM*	5	?	?
CCCCc1ccc(C(=O)Nc2ccc3nc(N4CCN(CC)CC4)cc(C)c3c2)cc1	?	.	.	?	-11%
Cc1cc(C)nc(SCC(=O)N/N=C/c2cc(C)n(-c3ccccc3C)c2C)n1	?	-23%	0	-21%	6%
Cc1cc(C)cc(OCC(=O)Nc2ccc(CN3CCCCC3)cc2)c1	-1%	-11%	2	-8%	-2%

Screening results deposited in PubChem by National Center for Advancing Translational Sciences (NCATS).
